Legend:
Settings in all cases: concentration: 1 μM, replicates: in singlicate; n = 1
BLK = system: BLK
BMPR1A = system: BMPR1A
BMPR1B = system: BMPR1B
BMPR2 = system: BMPR2
BMX = system: BMX
BRAF = system: BRAF
BRK = system: T1, BRK
T1 construct: gene PTK6

BRSK1 = system: BRSK1
BRSK2 = system: BRSK2
BTK = system: BTK
BUB1 = system: BUB1
CAMK1B = system: CAMK1B
CAMK1D = system: CAMK1D
CAMK1G = system: CAMK1G
CAMK1 = system: CAMK1
CAMK2A = system: CAMK2A
CAMK2B = system: CAMK2B
CAMK2D = system: CAMK2D
CAMK2G = system: CAMK2G
CAMK4 = system: CAMK4
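Further: KINOMEscan kinase panel screen.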

Row | SMILES | %Inh (BLK) | %Inh (BMPR1A) | %Inh (BMPR1B) | %Inh (BMPR2) | %Inh (BMX) | %Inh (BRAF) | %Inh (BRK) | %Inh (BRSK1) | %Inh (BRSK2) | %Inh (BTK) | %Inh (BUB1) | %Inh (CAMK1B) | %Inh (CAMK1D) | %Inh (CAMK1G) | %Inh (CAMK1) | %Inh (CAMK2A) | %Inh (CAMK2B) | %Inh (CAMK2D) | %Inh (CAMK2G) | %Inh (CAMK4)
1 | COc1ccc(Nc2nccc(N3CCC(NC(=O)Nc4cc(C)ccc4C)C3)n2)cc1 (centres unmarked) [GSK1379741] | 0% | 0% | 0% | 0% | 0% | 0% | 5% | 0% | 0% | 0% | 33% | 13% | 0% | 0% | 0% | 0% | 0% | 0% | 0% | 0%
2 | CC(C)Oc1ccc2c(-c3ccnc(Nc4ccc(N5CCN(C)CC5)cc4)n3)cnn2n1 [GW696155] | 23% | 0% | 90.5% | 19% | 4% | 43% | 6% | 0% | 0% | 20% | 99.4% | 96.3% | 97.8% | 56% | 71% | 44% | 31% | 54% | 48% | 0%
3 | CN1c2ccc(CNc3ccc(F)cc3)cc2-c2c(cnn2C)S1(=O)=O | 0% | 0% | 0% | 0% | 0% | 36% | 0% | 0% | 0% | 0% | 0% | 0% | 50% | 0% | 63% | 0% | 1% | 4% | 0% | 0%
4 | COc1ccc(COc2cc(-n3cnc4ccccc43)sc2C(N)=O)cc1 [GSK1024304] | 37% | 0% | 0% | 0% | 0% | 0% | 3% | 0% | 5% | 0% | 9% | 0% | 6% | 8% | 7% | 0% | 0% | 0% | 23% | 0%
5 | COc1ccc(Nc2nccc(N3CCC(NC(=O)Nc4cccc(C(C)=O)c4)C3)n2)cc1 (centres unmarked) [GSK1379731] | 35% | 0% | 0% | 0% | 0% | 0% | 7% | 0% | 0% | 0% | 0% | 13% | 40% | 0% | 37% | 0% | 0% | 1% | 11% | 0%
6 | COCCNC(=O)c1ccc(-c2cc(C(=O)NC3CC3)cc(F)c2C)cc1 [GW868318] | 0% | 19% | 19% | 46% | 7% | 10% | 0% | 0% | 18% | 0% | 51% | 5% | 10% | 0% | 14% | 7% | 10% | 8% | 13% | 7%
7 | Cl.Nc1ncnc2occ(-c3ccc(NC(=O)Nc4cc(C(F)(F)F)ccc4F)cc3)c12 [SB-707548] | 44% | 0% | 0% | 1% | 82% | 71% | 3% | 20% | 0% | 21% | 17% | 36% | 23% | 0% | 22% | 0% | 0% | 0% | 25% | 32%
8 | Cc1c(Cn2c(C)nn3c(=O)cc(N4CCOC(C)C4)nc23)cccc1C(F)(F)F (centres unmarked) [GSK2344444] | 25% | 6% | 0% | 0% | 1% | 0% | 7% | 0% | 0% | 0% | 0% | 10% | 9% | 0% | 0% | 0% | 0% | 0% | 10% | 0%
9 | CN(C1=C(c2ccccc2)C(=O)NC1=O)c1ccccc1 [SB-334860] | 0% | 0% | 0% | 0% | 13% | 0% | 2% | 0% | 0% | 0% | 0% | 34% | 3% | 0% | 6% | 7% | 11% | 1% | 3% | 0%
10 | O=C(Nc1n[nH]c2cc(-c3cccc(F)c3)ccc12)C1CC1 [SB-735464] | 0% | 16% | 65% | 28% | 0% | 1% | 0% | 34% | 33% | 0% | 0% | 0% | 22% | 0% | 31% | 19% | 1% | 0% | 27% | 0%
